Source: PubChem BioAssay AID588342 (National Center for Advancing Translational Sciences (NCATS), 2011)
Out of some 360,000 compounds screened, about 25,000 (6.9%) were called active. Not shown: some 9% with an inconclusive outcome. The sample as a whole holds a higher share of actives than the screen did. A number with no mark means an inactive call. Calls come from the whole dose curve; as a rule, active = well fitted inhibition curve with a large enough effect; inconclusive = small, poorly fitted or top-dose-only effect; inactive = flat fitted curve, though single readings scatter.

target: Luciferin 4-monooxygenase (Photinus pyralis) (UniProt P08659); assay: qHTS profiling assay for firefly luciferase inhibitor/activator using purifed enzyme and Km concentrations of substrates (counterscreen for miR-21 project); settings: purified FLuc, luminescence inhibition; series mostly up to 57.5 µM; activity change, negative = inhibition: at the top concentration; note: nearly all actives have a fitted effect of over 55% in size;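 for activity change, negative = inhibition: plate controls were vehicle for no effect and reference inhibitor for full effect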
Sequence (P08659 whole entry, looked up): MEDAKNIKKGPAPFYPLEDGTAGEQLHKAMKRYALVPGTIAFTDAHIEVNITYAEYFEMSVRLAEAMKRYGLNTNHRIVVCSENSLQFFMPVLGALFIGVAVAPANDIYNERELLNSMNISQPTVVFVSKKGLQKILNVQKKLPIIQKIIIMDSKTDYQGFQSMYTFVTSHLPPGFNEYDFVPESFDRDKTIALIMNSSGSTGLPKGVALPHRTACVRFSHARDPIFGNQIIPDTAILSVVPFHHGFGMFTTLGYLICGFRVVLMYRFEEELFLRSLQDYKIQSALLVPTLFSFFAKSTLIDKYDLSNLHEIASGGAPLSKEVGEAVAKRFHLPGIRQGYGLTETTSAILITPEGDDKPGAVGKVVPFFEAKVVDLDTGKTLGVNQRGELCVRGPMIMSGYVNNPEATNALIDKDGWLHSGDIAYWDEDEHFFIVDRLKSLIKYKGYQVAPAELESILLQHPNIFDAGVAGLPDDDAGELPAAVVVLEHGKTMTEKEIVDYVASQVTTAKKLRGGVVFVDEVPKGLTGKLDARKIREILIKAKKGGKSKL
How it was run: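 Purified P. pyralis luciferase, 10 nM final, with Km-level 10 uM D-luciferin and 10 uM ATP in 50 mM Tris acetate pH 7.5, 10 mM Mg acetate, 0.01% Tween-20, 0.05% BSA; 6-point qHTS titration about 60 µM downward; luminescence read.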
Potency is the fitted concentration of half-maximal effect.

Point of comparison: `Cc1cccc(-n2c(C)cc(/C=N/NC(N)=S)c2C)c1`, “activity change, negative = inhibition” value -19.6%. Against it:
- CC(C)Oc1ccc(CNC(=O)C2CCN(c3nc4ccccc4n(C)c3=O)CC2)cc1 — higher, 1.52%
- O=C(O)COCC(=O)NCc1csc2ccc(Cl)cc12 — higher, 1.62%
- CC(=O)Nc1cccc(/C(C)=N/NC(=O)c2c(-c3ccccc3Cl)noc2C)c1 — higher, -2.43%
- Cc1ccccc1NC(=O)c1cc(S(=O)(=O)Nc2cccc(C(=O)O)c2)ccc1Cl — higher, -5.3%
- Cc1ccc(S(=O)(=O)N2CCOCC2)cc1NC(=O)COC(=O)c1cnccn1 — higher, 4.43%
- Cc1cc(F)ccc1NS(=O)(=O)c1ccc(-n2cccn2)cc1 — higher, -17.4%
- O=C(COC(=O)C1(c2ccc(F)cc2)CCCC1)N1CCNC1=O — higher, 2.21%
- COCCN1C(=O)C(=O)/C(=C(/O)c2ccc(S(=O)(=O)N3CCOCC3)cc2)C1c1ccc(O)c(OC)c1 (stereo not given) — higher, 3.35%
- CSc1ccc(NC(=O)/C=C/C(=O)O)cc1 — higher, -17.2%
- O=C(NCc1ccncc1)NC12CC3CC(CC(C3)C1)C2 — higher, 7.76%
- COC(=O)c1sc(NC(=O)COC(=O)C2CCC2)c(C(=O)OC)c1C — higher, 6.53%
- O=C(OCCN1C(=O)c2ccccc2C1=O)Oc1ccccc1 — higher, -4.77%
- Cc1cccc2c1N(CCOc1ccccc1)C(=O)C2=O — higher, 4.77%
- Cc1nc2c(c(C)nn2-c2ccccc2)c(C)c1CCC(=O)NCCc1ccc(Cl)cc1 — lower, -20.7%
- O=C(CSc1ncnc2scc(-c3ccccc3)c12)NCc1ccc2c(c1)OCO2 — higher, 1.67%
- Cc1cc(C)c(NC(=O)CN2C(=O)c3cccnc3Oc3ccc(Cl)cc32)c(C)c1 — higher, 3.06%
- Cn1nnc(NC(=S)NC(=O)c2ccccc2)n1 — higher, 6.32%
- Cc1nc2ccccc2c(=O)n1NC(=O)c1ccccc1 — higher, -1.41%
- Cn1c(S(=O)(=O)O)nc2ccccc21 — higher, 7.69%
- CCn1c(NC(=O)c2nn(C)cc2Br)nc2ccccc21 — higher, -17.5%
- Brc1cc(Br)c(Oc2cc(Br)c(Br)cc2Br)cc1Br — higher, 1.37%
- CC1CCC(N2CC(=O)N(CCC3=CCCCC3)C(c3ccc(F)cc3)C2=O)CC1 (stereo not given) — higher, 3.29%
- COc1ccc(CN2CCN(C(=O)c3cc(C4CC4)nn3-c3ccccc3)CC2)cc1F — higher, -2.79%
- CCn1c2ccccc2c2cc(NC(=O)Nc3ccc([N+](=O)[O-])cc3C)ccc21 — higher, -3.84%
- Cc1ccc(-n2c3nc(=O)[nH]c(=O)c-3cc3c(Cl)cccc32)cc1 — higher, -3.15%
- Cc1ccccc1-c1nc(SCC(=O)N(C)c2ccccc2)c2c(=O)n(C)c(=O)n(C)c2n1 — higher, -3.06%
- CCN(CC)S(=O)(=O)c1ccc(N2CCOCC2)c(NC(=O)c2ccc(=O)n(C)n2)c1 — higher, 4.37%
- COc1ccc(C2=NN(C(=O)CSc3nnnn3C)C(c3ccco3)C2)cc1 (stereo not given) — higher, -0.222%
- CCOC(=O)C1C(=O)NC(N2CCN(c3ccccc3)CC2)=NC1c1ccco1 (stereo not given) — higher, 4.85%
- O=C(CCNC(=O)c1ccccc1Cl)NCc1ccco1 — higher, 1.33%
- Cc1cc(NC(=O)CSc2nnc(Nc3ccccc3F)s2)no1 — higher, -1.21%
- CC(C)(C)NC(=O)CSc1nnc(NC(=O)CCc2ccccc2)s1 — higher, -2.69%
- O=C(Cc1cccs1)Nc1nnc(SCc2ccc(F)cc2)s1 — higher, -0.623%
- CN(C(=O)CSc1nnc(NC(=O)Nc2ccccc2)s1)c1ccccc1 — higher, -6.6%
- O=C(CSc1nnc(C2CC2)n1Cc1ccccc1)Nc1cccnc1Cl — higher, -1.59%
- Cc1nc(SCC(=O)Nc2ccc(C(=O)O)cc2)n[nH]1 — higher, -0.704%
- CCOc1ccc(NC(=O)CN(C)C(=O)CSc2ccccc2)cc1OCC — higher, 7.49%
- Cc1cccc(Nc2cc(C)nc(-n3nc(C)cc3C)n2)c1 — higher, -3.38%
- O=C(NNC(=O)c1cccc(S(=O)(=O)Nc2ccc(Cl)cc2)c1)c1ccc(=O)[nH]c1 — higher, -0.376%
- COc1ccc(C(C)(C)C)cc1NC(=O)CCN1C(=O)C2CCCCC2C1=O (stereo not given) — higher, 4.4%
- O=C(CS(=O)(=O)c1cccc2nsnc12)N1CCN(c2cccc(Cl)c2)CC1 — higher, -0.818%
- COc1cc(N=Cc2c(O)[nH]c3ccccc23)cc(OC)c1OC — higher, -17.8%
- COCC(=O)N=Nc1c(O)[nH]c2ccccc12 — higher, 1.4%
- Cc1ccccc1N1CCN(Cc2nc(Cc3ccccc3F)no2)CC1 — higher, -9.05%
- Cc1ccc(Cl)cc1NC(=O)COC(=O)CC(C)(C)C — higher, -2.2%
- COc1cc(OC)c(C(=O)OC(C)C(=O)Nc2cc(C(F)(F)F)ccc2Cl)cc1OC (stereo not given) — higher, -0.387%
- CC(=O)Nc1ccc(NC(=O)CCCNC(=O)c2ccc(Cl)cc2)cc1 — higher, -0.774%
- CCCCC(=O)Nc1ccc(C(=O)Nc2cc(C(F)(F)F)ccc2Cl)cc1 — higher, -0.15%
- COc1ccc(CC(=O)NCCc2sc3nc(-c4ccc(OC)cc4)nn3c2C)cc1 — higher, -16.1%
- O=C(NCc1ccco1)C1CCCN1S(=O)(=O)c1ccccc1C(F)(F)F (stereo not given) — higher, -1.66%
- C/C(=N\OCC(=O)O)c1ccc(Cl)cc1 — higher, -4%
- COc1cc(/C=C(/NC(=O)c2ccc(Cl)cc2Cl)C(=O)O)cc(OC)c1OC — higher, 0.539%
- CCc1nc2ccccc2c(C(=O)NCc2ccc(OC)cc2)c1C — higher, 5.53%
- COc1ccc(S(=O)(=O)N2CCN(C(=O)NC3CCCCC3)CC2)cc1 — higher, 1.01%
- CCCC(=O)Nc1nc2ccc(NC(=O)c3c(F)c(F)c(OC)c(F)c3F)cc2s1 — higher, 0.027%
- COc1ccc(CNC(=O)c2ccc(Br)s2)cc1OC — higher, -0.0596%
- COc1ccc2oc(=N)c(C(=O)Nc3ccc(Br)cc3)cc2c1 — higher, 2.17%
- CCc1noc(C)c1C(=O)NNC(=O)c1ccc(F)cc1 — higher, 6.73%
- COc1ccc(NC(=O)CCC(=O)Nc2nnc(C3CCCCC3)s2)cc1 — higher, -0.454%
- Cc1cccc(S(=O)(=O)CC(=O)Nc2nc(-c3ccccc3)cs2)c1 — higher, -15.7%
- Cc1ccc(Cl)cc1N1CCN(C(=O)C2CCC(CNS(=O)(=O)c3cccs3)CC2)CC1 (stereo not given) — higher, 0.57%
- Cc1ccc(C(=O)Nc2cc3c(cc2N2CCCC2)n(C)c(=O)c(=O)n3C)cc1 — higher, 3.56%
- Cc1oc2ccc(O)c(CN3CCC(C)CC3)c2c1C(=O)Nc1ccccc1 — higher, -3.71%
- COc1ccc(OC)c(S(=O)(=O)Nc2c(C)nn(C)c2C)c1 — higher, 6.12%
- COc1ccc(-c2nn3c(-c4ccc(OC)cc4)nnc3c3ccccc23)cc1 — higher, 1.34%
- COCCCNC(=S)N(CCN(C)C)Cc1cc2cc3c(cc2[nH]c1=O)OCCO3 — higher, -3.26%
- O=C(CN1c2ccccc2S(=O)(=O)c2ccccc21)Nc1cccc(C(F)(F)F)c1 — higher, -2.21%
- O=C(Cn1c(=O)n(Cc2ccccc2)c(=O)c2sc3ccccc3c21)Nc1ccccc1F — higher, 1.86%
- CCOc1ccc2nc(NC(=O)CSc3nc4c(c(=O)n(C)c(=O)n4C)n3CC)sc2c1 — lower, -20.8%
- CCn1c(SCC(=O)NC2CCCC2)nnc1-c1ccoc1C — higher, 0.285%
- CCOc1ccccc1C(=O)Nc1ccc2c(c1)N(C)C(=O)c1ccccc1S2 — higher, -8.56%
- Cc1ccc(-n2c(SCC(=O)c3ccccc3)nc3c([nH]c4ccccc43)c2=O)cc1 — higher, -1.63%
- CSc1ccc(CCNC(=O)CS(=O)(=O)Cc2nc(-c3ccccc3F)oc2C)cc1 — higher, 1.16%
- CCOC(=O)c1ccc(NC(=O)C2CC(=O)N(c3ccc4c(c3)OCCO4)C2)cc1 (stereo not given) — higher, 4.6%
- Cc1cc(C(=O)Nc2ccc(C)c(S(=O)(=O)N3CCOCC3)c2)c2ccccc2n1 — higher, -0.289%
- Cc1ccc(-c2nnc(SCC(=O)N/N=C/c3cccs3)n2-c2ccc(C)cc2)cc1 — higher, 2.81%
- Cc1cc(/C=N/NC(=O)CC2(C)OCCO2)c(C)n1-c1ccc(Cl)c(Cl)c1 — higher, -5.09%
- Cc1ccc(NC(=O)CCC(=O)N/N=C/c2ccco2)c(C)c1 — higher, -0.493%
- CC1C/C(=N/NC(=O)c2cccs2)CC(C)(C)C1 (stereo not given) — higher, -1.71%
- Cc1cc(/C=N/Nc2ccc([N+](=O)[O-])cn2)c(C)n1-c1cccc(C(=O)O)c1 — higher, -16.1%
- O=C(COC(=O)CCC(=O)c1cccs1)NCc1ccco1 — higher, 2.32%

For `C/C(=N\Nc1cccc(C(=O)O)c1)c1ccc2c(c1)Nc1ccccc1S2`, the Potency was 7.57 µM (active).
In the case of `CSc1ccc(/C=C/C(=O)NC23CC4CC(CC(C4)C2)C3)cc1`, the Potency is reported as 13.5 µM (active).
In the case of `O=C1c2ccccc2C(=O)N1CCOc1ccc(F)cc1`, the Potency is reported as 13.5 µM (active).
In the case of `Cn1sc(NC(=O)c2ccccc2)nc1=O`, the Potency is reported as 19 µM (active).
In the case of `Cn1c(NC(=O)c2ccccc2)nc2ccccc21`, the Potency is reported as 6.75 µM (active).
With `CCOC(=O)C1C(=O)C=C(c2ccc(OC)cc2)CC1c1ccco1` (stereo not given) the Potency was 13.5 µM (active).
With `Cc1ccc(Nc2nc(-c3ccc(O)cc3O)cs2)nc1` the Potency was 2.39 µM (active).
With `O=C(CSc1nnc(Nc2ccccc2)s1)Nc1cccnc1Cl` the Potency was 16.9 µM (active).
With `O=C(CSc1nnc(SCc2ccc(F)cc2)s1)Nc1ccc(C(=O)O)cc1` the Potency was 5.36 µM (active).
With `CC(=O)c1ccc(NC(=O)CSc2nnc(NC(=O)Nc3ccccc3)s2)cc1` the Potency was 0.478 µM (active).
`COc1ccc(N=Cc2c(O)[nH]c3ccccc23)cc1OC` was tested, and the Potency was 15.1 µM (active).
With `O=C(COC(=O)CCCNC(=O)c1ccc(Cl)cc1)Nc1cc(Cl)ccc1Cl` the Potency was 16.9 µM (active).
With `COc1ccc(C(=O)COC(=O)CCCC(=O)Nc2cc(C(F)(F)F)ccc2Cl)cc1` the Potency was 2.13 µM (active).
For `CCOc1cc(/C=C(/C#N)c2ccc(Cl)cc2)cc(Cl)c1OCC(=O)O`, the Potency was 3.79 µM (active).
In the case of `CCc1noc(C)c1C(=O)Nc1nc2ccc(OC)cc2s1`, the Potency is reported as 5.36 µM (active).
In the case of `COc1ccc2nc(NC(=O)c3ccc(Br)s3)sc2c1`, the Potency is reported as 3.01 µM (active).
With `CCc1noc(C)c1C(=O)Nc1nc(-c2ccccc2)cs1` the Potency was 19 µM (active).
In the case of `COc1ccc2nc(NC(=O)NC3CCCCC3)sc2c1`, the Potency is reported as 9.53 µM (active).
`CCn1c(SCC(=O)Nc2nc3ccc(OC)cc3s2)nnc1-c1ccoc1C` was tested, and the Potency was 10.7 µM (active).
For `O=C(N/N=C/C=C/c1ccco1)c1cccs1`, the Potency was 26.9 µM (active).
In the case of `Cc1ccc(-n2c(C)cc(/C=N\NC(=O)CC(=O)NC(C)C)c2C)cc1`, the Potency is reported as 13.5 µM (active).
With `Cc1cccc(-n2c(C)cc(/C=N\NC(=O)c3cccs3)c2C)c1` the Potency was 1.2 µM (active).
In the case of `Cc1ccc(-c2cc(C(=O)N/N=C/C=C/c3ccco3)c3ccccc3n2)cc1C`, the Potency is reported as 1.07 µM (active).
